# From PubChem BioAssay AID504362 (National Center for Advancing Translational Sciences (NCATS), 2011)
# “And” between values parts separate entries of the source, which are not always exact repeats. Identical values can stand only once. Records with an inconclusive call do not appear. The source made the active and inactive calls. Calls come from the whole dose curve; as a rule, active = well fitted activation curve with a large enough effect; inconclusive = small, poorly fitted or top-dose-only effect; inactive = flat fitted curve, though single readings scatter.
# Experiment: qHTS Assay for Identifying a Potential Treatment of Ataxia-Telangiectasia: SAR for Probe
# Conditions: F2112 A-T fibroblasts, NCS-induced pKAP1 AlphaLISA
# Source text: NIH Chemical Genomics Center [NCGC] NIH Molecular Libraries Probe Centers Network [MLPCN] MLPCN Grant: MH089030-01 Assay Submitter (PI): Wei Zheng and Yosef Shiloh Ataxia-telangiectasia (A-T) is a devastating and progressive disease for which, there is no cure. Although A-T is a multisystem disease, it is stereotyped characterized by its neurological symptoms such as truncal ataxia, due to cerebellar cortical degeneration of the Purkinje and granule cells. Other symptoms of A-T are telangiectasias (dilated blood vessels), primary immunodeficiency, marked sensitivity to ionizing radiation (IR), chromosomal instability and predisposition to cancer. The underlying genetic cause of A-T is null mutations in the ATM (A-T mutated) gene. ATM is a nuclear serine/threonine kinase that functions as a master regulator of the cellular responses to double strand breaks (DSBs) in the DNA. Upon activation by DSBs, ATM phosphorylates a plethora of downstream targets, including KAP-1 on Ser82452. […] To screen for small molecules that will compensate for the loss of ATM in cells derived from A-T patients, we monitored KAP-1 phosphorylation as a readout for ATM-like activity using an AlphaLISA assay. […]
# qHTS Assay Protocol: Step,Parameter,Value,Description 1. […] Readout, EnVision, EnVision plate reader. […] EnVision protocol for 1536-well AlphaScreen read (30ms excitation, 100ms read), about 10 min/plate.
smiles,measurement,value
CC(=O)c1c(O)c(C)c(O)c(Cc2c(O)c3c(c(C(=O)/C=C/c4ccccc4)c2O)OC(C)(C)C=C3)c1O,Potency,29.2 µM (active) and 10 µM (active)
